From PubChem BioAssay (Tox21)
Records with an inconclusive call do not appear. The source made the active and inactive calls. Unless noted, the call rests on the fitted dose curve; in most records, active means well fitted curve in the direction sought with a large enough effect in the repeat runs; inconclusive means weak or mixed curves; inactive means no such curve, though single readings can be large; an effect the other way counts as inactive or inconclusive.

Columns and labels:
[1] = qHTS assay for small molecule agonists of the p53 signaling pathway (AID 651631; calls by dose curve; further: nearly all actives have a fitted effect of over 15% in size)
How it was run: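 HCT-116 cells carrying a stable p53 response element–beta-lactamase reporter were plated, rested 5 h at 37 °C, then exposed to compound in DMSO for 16 h at 37 °C; reporter activity was read as FRET substrate fluorescence after 2 h at room temperature.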

[2] = qHTS assay for small molecules that induce genotoxicity in human embryonic kidney cells expressing luciferase-tagged ATAD5 (AID 651632); further: nearly all actives have a fitted effect of over 15% in size
How it was run: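 Concentration-response screen for ATAD5 upregulation in HEK293T luciferase reporter cells; 16 hr treatment at 37C, then luminescence after 30 min with Amplite at room temperature.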

[3] = qHTS assay for small molecule agonists of the p53 signaling pathway - cell viability (AID 651633; calls by dose curve; further: series mostly up to about 83 µM; nearly all actives have a fitted effect of over 30% in size)
How it was run: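 p53RE-bla cells, seeded at 4,000 per well and rested 5 h at 37 C/5% CO2, received compounds in DMSO for 16 h at 37 C. CellTiter-Glo was then added, and luminescence was read after 30 min at room temperature to gauge cytotoxicity.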

[4] = qHTS assay for small molecules that induce genotoxicity in human embryonic kidney cells expressing luciferase-tagged ATAD5 - cell viability (AID 651634; calls by dose curve; further: nearly all actives have a fitted effect of over 25% in size)
How it was run: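 15.5 hr compound or vehicle exposure of HEK293T cells expressing luciferase-tagged ATAD5 at 37C; live-cell protease activity is read by fluorescence after 30 min of CellTiter-Fluor.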

[5] = qHTS assay for small molecule disruptors of the mitochondrial membrane potential - cell viability (AID 720634; calls by dose curve;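 further: human HepG2 liver cancer cells; series mostly up to about 83 µM; nearly all actives have a fitted effect of over 20% in size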)
How it was run: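 In this qHTS format, HepG2 cells plated overnight were pinned with compound, incubated 1 hr, and assayed for ATP luminescence with CellTiter-Glo after m-MPI dye addition.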

[6] = qHTS assay for small molecule disruptors of the mitochondrial membrane potential (AID 720635)
How it was run: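 HepG2 cells (2,000/well) attached overnight at 37C, then took compound for 1 hr at 37C, 5% CO2. Mito-MPS dye was added for 30 min; fluorescence was read at 490/535 nm (monomers) and 540/590 nm (aggregates).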

[7] = qHTS assay to test for compound auto fluorescence at 590 nm (red) in HepG2 cells (AID 720674)
How it was run: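 Intrinsic compound fluorescence in the red window (Ex/Em 540/590 nm) is measured in attached HepG2 cells exposed for 1 hr, DMSO vehicle as baseline, benchmarked to Rose Bengal sodium.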

[8] = qHTS assay to test for compound auto fluorescence at 535 nm (green) in HepG2 cells (AID 720675)
[9] = qHTS assay to test for compound auto fluorescence at 460 nm (blue) in HEK293 cells (AID 720678)
How it was run: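 HEK293 cells (2,000/well, medium with 10% dialyzed FBS) attached 4-5 hr, then exposed to compound overnight at 37C, 5% CO2. Blue fluorescence read at 405/460 nm, with triamterene as reference fluorophore.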

[10] = qHTS assay to test for compound auto fluorescence at 590 nm (red) in HEK293 cells (AID 720679)
How it was run: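 HEK293 cells (2,000/well, 10% dialyzed FBS) attached 4-5 hr, then dosed with compound or DMSO and incubated overnight at 37C, 5% CO2. Red fluorescence read at 540/590 nm, Rose Bengal sodium as reference fluorophore.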

Measured: Potency

O=C(O)c1ccc(OCCn2ccnc2)cc1
inactive: [1] | [2] | [3] | [4] | [5] | [6] | [7] | [8] | [9] | [10]

CNC[C@@H]1CC[C@@H](N)[C@@H](O[C@H]2[C@H](O)[C@@H](O[C@H]3OC[C@](C)(O)[C@H](NC)[C@H]3O)[C@H](N)C[C@@H]2N)O1
inactive: [1] | [2] | [3] | [4] | [5] | [6] | [7] | [8] | [9] | [10]

CCCCCCCCCCCCCCCCCC(=O)OCCO
inactive: [1] | [2] | [3] | [4] | [5] | [6] | [7] | [8] | [9] | [10]

O=P(O)(O)C(Sc1ccc(Cl)cc1)P(=O)(O)O
inactive: [1] | [2] | [3] | [4] | [5] | [6] | [7] | [8] | [9] | [10]

CCOC(=O)Cc1cccc(-c2cc(CCCCCCc3ccc(O[C@H]4O[C@H](COC(C)=O)[C@@H](OC(C)=O)[C@H](OC(C)=O)[C@@H]4OC(C)=O)c(-c4cccc(CC(=O)OCC)c4)c3)ccc2O[C@H]2O[C@H](COC(C)=O)[C@@H](OC(C)=O)[C@H](OC(C)=O)[C@@H]2OC(C)=O)c1
inactive: [1] | [2] | [3] | [4] | [5] | [6] | [7] | [8] | [9] | [10]

CCN(CC)c1ccc(N=Nc2ccc(S(=O)(=O)N(C)C)cc2)c(S(=O)(=O)NCC[n+]2ccccc2)c1
inactive: [1] | [2] | [3] | [4] | [5] | [6] | [7] | [8] | [9] | [10]

NCCCC[C@H](NC(=O)[C@@H]1CCCN1C(=O)[C@@H]1CSSC[C@H](N)C(=O)N[C@@H](Cc2ccccc2)C(=O)N[C@@H](Cc2ccccc2)C(=O)N[C@@H](CCC(N)=O)C(=O)N[C@@H](CC(N)=O)C(=O)N1)C(=O)NCC(N)=O
inactive: [1] | [2] | [3] | [4] | [5] | [6] | [7] | [8] | [9] | [10]

C#CCOc1ccc2c(C)cc(=O)oc2c1
inactive: [1] | [2] | [3] | [4] | [5] | [7] | [8] | [9] | [10]

O=P(O)(O)C(O)(Cc1cnc2ccccn12)P(=O)(O)O
inactive: [1] | [2] | [3] | [4] | [5] | [6] | [7] | [8] | [9] | [10]

COc1ccc(CCNCC(O)COc2cccc(C)c2)cc1OC (configuration not stated)
inactive: [1] | [2] | [3] | [4] | [5] | [6] | [7] | [8] | [9] | [10]

C=CCOc1ccc(CC(=O)O)cc1Cl
inactive: [1] | [2] | [3] | [4] | [5] | [7] | [8] | [9] | [10]

CO[C@@H]1[C@@H](O[C@@H]2O[C@H](C)[C@@H](O[C@H]3C[C@@](C)(O)[C@@H](O)[C@H](C)O3)[C@H](N(C)C)[C@H]2O)[C@@H](CC=O)C[C@@H](C)[C@@H](O[C@@H]2CC[C@H](N(C)C)[C@@H](C)O2)/C=C/C=C/C[C@@H](C)OC(=O)C[C@H]1O
inactive: [1] | [2] | [3] | [4] | [5] | [7] | [8] | [9] | [10]

CS(=O)(=O)NC(=O)CCC/C=C\C[C@H]1C(=O)C[C@@H](O)[C@@H]1/C=C/[C@H](O)COc1ccccc1
inactive: [1] | [2] | [3] | [4] | [5] | [6] | [7] | [8] | [9] | [10]

OC[C@H]1O[C@@H](n2cnc3c2NC=NC[C@H]3O)C[C@@H]1O
inactive: [1] | [2] | [3] | [4] | [5] | [7] | [8] | [9] | [10]

CC(C)(C)C(=O)OCOC(=O)[C@@H]1N2C(=O)[C@@H](N=CN3CCCCCC3)[C@H]2SC1(C)C
inactive: [1] | [2] | [3] | [4] | [5] | [7] | [8] | [9] | [10]

CC(C)c1nc(N(C)S(C)(=O)=O)nc(-c2ccc(F)cc2)c1/C=C/C(O)CC(O)CC(=O)O (configuration not stated)
inactive: [1] | [2] | [3] | [4] | [5] | [7] | [8] | [9] | [10]

CC1(C)S[C@@H]2[C@H](NC(=O)C(C(=O)Oc3ccc4c(c3)CCC4)c3ccccc3)C(=O)N2[C@H]1C(=O)O (some centres not stated)
inactive: [1] | [2] | [3] | [4] | [5] | [7] | [8] | [9] | [10]

C[C@@](Cc1ccc(O)c(O)c1)(NN)C(=O)O
inactive: [1] | [2] | [3] | [4] | [5] | [7] | [8] | [9] | [10]

CC(=O)O[C@H]1C[C@@]2(C)[C@@H](C[C@@H](O)[C@H]3[C@@]4(C)CC[C@@H](O)[C@@H](C)[C@@H]4CC[C@@]32C)/C1=C(\CCC=C(C)C)C(=O)O
inactive: [1] | [2] | [3] | [4] | [5] | [7] | [8] | [9] | [10]

Cn1nnnc1SCC1=C(C(=O)O)N2C(=O)[C@@H](NC(=O)[C@H](O)c3ccccc3)[C@H]2SC1
inactive: [1] | [2] | [3] | [4] | [5] | [6] | [7] | [8] | [9] | [10]

CC(C)CN(C[C@@H](O)[C@H](Cc1ccccc1)NC(=O)O[C@@H]1CCOC1)S(=O)(=O)c1ccc(N)cc1
inactive: [1] | [2] | [3] | [4] | [5] | [6] | [8] | [9] | [10]

CC1(C)C2CC[C@]3(C)[C@H](C(=O)C=C4[C@@H]5C[C@@](C)(C(=O)O)CC[C@]5(C)CC[C@]43C)[C@@]2(C)CC[C@@H]1O[C@H]1O[C@H](C(=O)O)[C@@H](O)[C@H](O)[C@H]1O[C@@H]1O[C@H](C(=O)O)[C@@H](O)[C@H](O)[C@H]1O (some centres not stated)
inactive: [1] | [2] | [3] | [4] | [5] | [7] | [8] | [9] | [10]

CCOC(=O)Nc1ccc2c(c1)N(C(=O)CN(C)C)c1ccccc1CC2
inactive: [1] | [2] | [3] | [4] | [5] | [7] | [8] | [9] | [10]

CC1(C)[C@@H]2CC[C@@]1(C)[C@H](OC(=O)CSC#N)C2
inactive: [1] | [2] | [3] | [4] | [5] | [7] | [8] | [9] | [10]
